Assay results as given in PubChem BioAssay AID1159580 (chemical genetic matrix, 2015).
Among all 5,500 compounds or so, about 2,000 (36%) were called active. Roughly 18% stayed inconclusive and do not appear here. Cut-off read from the data, not from the text of the source: active = normalized growth mostly below about 0.91 (no sharp cut-off); inconclusive = no clear call, values can overlap the other calls; inactive = mostly above about 0.92. Some of the results follow.

Assay: chemical genetic growth profiling, strain panel (AID 1159580);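 note: tested at 20 µM; growth read once vehicle control cultures reached saturation at 30 °C; 1 = growth at the plate median or of vehicle wells; lower values mean less growth of the strain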
Settings: growth OD
[1] = S. cerevisiae deletion strains, locus YAL013W, strain DEP1, active compounds read low
[2] = S. cerevisiae deletion strains, locus YDR150W, strain NUM1, active compounds read low
[3] = S. cerevisiae deletion strains, locus YGR229C, strain SMI1, active compounds read low
[4] = S. cerevisiae deletion strains, locus YHR030C, strain SLT2, active compounds read low
[5] = S. cerevisiae deletion strains, locus YJL095W, strain BCK1, active compounds read low
[6] = S. cerevisiae deletion strains, locus YJR075W, strain HOC1, active compounds read low
[7] = S. cerevisiae deletion strains, locus YMR263W, strain SAP30, active compounds read low
[8] = S. cerevisiae deletion strains, locus YMR307W, strain GAS1, active compounds read low
[9] = S. cerevisiae deletion strains, locus YNL128W, strain TEP1, active compounds read low
[10] = S. cerevisiae deletion strains, locus YNL153C, strain GIM3, active compounds read low
[11] = S. cerevisiae deletion strains, locus YNL322C, strain KRE1, active compounds read low
[12] = S. cerevisiae deletion strains, locus YPL055C, strain LGE1, active compounds read low
[13] = S. cerevisiae deletion strains, locus YAL040C, strain CLN3, active compounds read low
[14] = S. cerevisiae deletion strains, locus YCL061C, strain MRC1 (second series), active compounds read low
[15] = S. cerevisiae deletion strains, locus YDR363W, strain ESC2, active compounds read low
[16] = S. cerevisiae deletion strains, locus YER002W, strain NOP16, active compounds read low
[17] = S. cerevisiae deletion strains, locus YHR079C, strain IRE1, active compounds read low
[18] = S. cerevisiae deletion strains, locus YJR066W, strain TOR1, active compounds read low
[19] = S. cerevisiae deletion strains, locus YLR113W, strain HOG1, active compounds read low
[20] = S. cerevisiae deletion strains, locus YNL175C, strain NOP13, active compounds read low
[21] = S. cerevisiae deletion strains, locus YNL183C, strain NPR1, active compounds read low
[22] = S. cerevisiae deletion strains, locus YNL197C, strain WHI3, active compounds read low
[23] = S. cerevisiae deletion strains, locus YNL224C, strain SQS1, active compounds read low
[24] = S. cerevisiae deletion strains, locus YOR083W, strain WHI5 (second series), active compounds read low
[25] = S. cerevisiae deletion strains, locus YOR231W, strain MKK1, active compounds read low
[26] = S. cerevisiae deletion strains, locus YPL256C, strain CLN2, active compounds read low

Measured: normalized growth

CC(=O)c1c(O)c(C)c(O)c2c1oc1c(C(C)=O)c(O)c(C)c(O)c12
active: S. cerevisiae deletion strains, locus YDR101C, strain arx1, active compounds read low 0.918 | S. cerevisiae deletion strains, locus YDR502C, strain sam2, active compounds read low 0.91 | S. cerevisiae deletion strains, locus YKR001C, strain vps1, active compounds read low 0.638 | S. cerevisiae deletion strains, locus YML032C, strain rad52, active compounds read low 0.891 | S. cerevisiae deletion strains, locus YNR052C, strain pop2, active compounds read low 0.852
inactive: [1] 1 | S. cerevisiae deletion strains, locus YBR021W, strain FUR4, active compounds read low 0.991 | S. cerevisiae deletion strains, locus YBR229C, strain ROT2, active compounds read low 0.981 | S. cerevisiae deletion strains, locus YCL029C, strain bik1, active compounds read low 0.961 | S. cerevisiae deletion strains, locus YDL035C, strain GPR1, active compounds read low 0.942 | S. cerevisiae deletion strains, locus YDL074C, strain BRE1, active compounds read low 0.963 | S. cerevisiae deletion strains, locus YDL101C, strain DUN1, active compounds read low 0.98 | S. cerevisiae deletion strains, locus YDL134C, strain PPH21, active compounds read low 0.981 | S. cerevisiae deletion strains, locus YDL192W, strain arf1, active compounds read low 0.934 | [2] 0.988 | S. cerevisiae deletion strains, locus YDR162C, strain NBP2, active compounds read low 0.979 | S. cerevisiae deletion strains, locus YDR318W, strain mcm21, active compounds read low 0.934 | S. cerevisiae deletion strains, locus YDR388W, active compounds read low 0.966 | S. cerevisiae deletion strains, locus YEL061C, strain CIN8, active compounds read low 0.98 | S. cerevisiae deletion strains, locus YER110C, active compounds read low 0.976 | S. cerevisiae deletion strains, locus YER155C, strain BEM2, active compounds read low 0.973 | S. cerevisiae deletion strains, locus YER167W, strain BCK2, active compounds read low 0.963 | S. cerevisiae deletion strains, locus YGL078C, strain dbp3, active compounds read low 0.987 | S. cerevisiae deletion strains, locus YGL086W, strain mad1, active compounds read low 0.993 | S. cerevisiae deletion strains, locus YGL248W, strain PDE1, active compounds read low 0.973 | S. cerevisiae deletion strains, locus YGR078C, strain PAC10, active compounds read low 0.943 | S. cerevisiae deletion strains, locus YGR135W, strain pre9, active compounds read low 0.954 | [3] 0.901 | S. cerevisiae deletion strains, locus YGR252W, strain gcn5, active compounds read low 0.906 | [4] 0.961 | S. cerevisiae deletion strains, locus YHR079C, strain IRE1 (second series), active compounds read low 0.953 | S. cerevisiae deletion strains, locus YHR094C, strain hxt1, active compounds read low 0.978 | S. cerevisiae deletion strains, locus YHR129C, strain ARP1, active compounds read low 0.975 | S. cerevisiae deletion strains, locus YHR200W, strain rpn10, active compounds read low 0.938 | S. cerevisiae deletion strains, locus YIL066C, strain RNR3, active compounds read low 0.924 | S. cerevisiae deletion strains, locus YIL073C, strain SPO22, active compounds read low 0.942 | S. cerevisiae deletion strains, locus YIL125W, strain kgd1, active compounds read low 0.983 | S. cerevisiae deletion strains, locus YIR030C, strain dcg1, active compounds read low 0.952 | [5] 0.909 | S. cerevisiae deletion strains, locus YJL134W, strain LCB3, active compounds read low 0.977 | S. cerevisiae deletion strains, locus YJL168C, strain set2, active compounds read low 0.968 | S. cerevisiae deletion strains, locus YJL187C, strain SWE1 (second series), active compounds read low 0.944 | S. cerevisiae deletion strains, locus YJR043C, strain POL32, active compounds read low 0.926 | [6] 0.974 | S. cerevisiae deletion strains, locus YKL009W, strain mrt4, active compounds read low 0.944 | S. cerevisiae deletion strains, locus YKL068W, active compounds read low 0.995 | S. cerevisiae deletion strains, locus YKL085W, strain MDH1 (second series), active compounds read low 0.982 | S. cerevisiae deletion strains, locus YKL085W, strain MDH1, active compounds read low 0.982 | S. cerevisiae deletion strains, locus YKL190W, strain CNB1, active compounds read low 0.988 | S. cerevisiae deletion strains, locus YLR039C, strain RIC1, active compounds read low 0.722 | S. cerevisiae deletion strains, locus YLR058C, strain SHM2, active compounds read low 0.966 | S. cerevisiae deletion strains, locus YLR102C, strain apc9, active compounds read low 0.979 | S. cerevisiae deletion strains, locus YLR262C, strain YPT6, active compounds read low 0.827 | S. cerevisiae deletion strains, locus YLR268W, strain sec22, active compounds read low 0.906 | S. cerevisiae deletion strains, locus YLR330W, strain CHS5, active compounds read low 0.983 | S. cerevisiae deletion strains, locus YLR342W, strain FKS1 (second series), active compounds read low 0.882 | S. cerevisiae deletion strains, locus YLR371W, strain rom2, active compounds read low 0.979 | S. cerevisiae deletion strains, locus YLR418C, strain cdc73, active compounds read low 0.9 | S. cerevisiae deletion strains, locus YML016C, strain PPZ1, active compounds read low 0.975 | S. cerevisiae deletion strains, locus YML124C, strain tub3, active compounds read low 0.964 | S. cerevisiae deletion strains, locus YMR078C, strain ctf18, active compounds read low 0.966 | S. cerevisiae deletion strains, locus YMR223W, strain ubp8, active compounds read low 0.921 | [7] 0.957 | [8] 0.901 | S. cerevisiae deletion strains, locus YNL067W, strain RPL9B, active compounds read low 0.961 | [9] 0.972 | [10] 0.986 | S. cerevisiae deletion strains, locus YNL233W, strain BNI4, active compounds read low 0.943 | S. cerevisiae deletion strains, locus YNL250W, strain rad50, active compounds read low 0.977 | S. cerevisiae deletion strains, locus YNL271C, strain bni1, active compounds read low 0.985 | S. cerevisiae deletion strains, locus YNL298W, strain CLA4, active compounds read low 0.958 | S. cerevisiae deletion strains, locus YNL307C, strain MCK1, active compounds read low 0.941 | [11] 0.989 | S. cerevisiae deletion strains, locus YOL006C, strain TOP1, active compounds read low 0.921 | S. cerevisiae deletion strains, locus YOL012C, strain htz1 0.749 | S. cerevisiae deletion strains, locus YOL147C, strain pex11, active compounds read low 0.958 | S. cerevisiae deletion strains, locus YOR061W, strain CKA2, active compounds read low 0.963 | S. cerevisiae deletion strains, locus YOR069W, strain VPS5, active compounds read low 0.988 | S. cerevisiae deletion strains, locus YOR136W, strain idh2, active compounds read low 0.967 | S. cerevisiae deletion strains, locus YOR144C, strain elg1, active compounds read low 0.971 | S. cerevisiae deletion strains, locus YOR184W, strain ser1, active compounds read low 0.88 | S. cerevisiae deletion strains, locus YOR316C, strain cot1, active compounds read low 0.972 | [12] 0.95 | S. cerevisiae deletion strains, locus YPL241C, strain CIN2, active compounds read low 0.962 | S. cerevisiae deletion strains, locus YPR119W, strain clb2, active compounds read low 0.971 | S. cerevisiae deletion strains, locus YPR141C, strain kar3, active compounds read low 0.985 | S. cerevisiae deletion strains, locus YPR163C, strain tif3, active compounds read low 0.98 | S. cerevisiae deletion strains, locus YPR167C, strain met16, active compounds read low 0.974 | S. cerevisiae deletion strains, strain wtn01, active compounds read low 0.932 | S. cerevisiae strains, strain wild type, active compounds read low 0.954

Nc1nc2ccc(OC(F)(F)F)cc2s1
inactive: [1] 0.937 | [13] 0.985 | [14] 0.979 | [2] 0.954 | [15] 0.943 | [16] 0.979 | [4] 1.02 | [17] 1.02 | [5] 0.961 | [18] 0.956 | [6] 0.918 | [19] 0.94 | [7] 0.988 | [20] 0.975 | [21] 0.944 | [22] 0.988 | [23] 0.979 | [24] 0.938 | [25] 0.999 | [26] 1.02
active: [8] 0.856 | [12] 0.829

CN(C)CCCOc1nn(Cc2ccccc2)c2ccccc12
inactive: [4] 0.972 | [17] 0.968 | [5] 0.979 | [18] 0.954 | [19] 0.956 | [21] 0.922 | [25] 0.967 | [26] 0.991

O=C(O)c1nn(Cc2ccc(Cl)cc2Cl)c2ccccc12
inactive: [1] 1 | [13] 1.05 | [14] 0.99 | [2] 1.02 | [15] 0.972 | [16] 0.956 | [3] 1.03 | [6] 1.02 | [7] 1 | [9] 0.969 | [10] 1.02 | [20] 0.935 | [22] 0.964 | [23] 0.996 | [11] 0.998 | [24] 0.994
